Source: PubChem BioAssay (National Center for Advancing Translational Sciences (NCATS))
Compounds with a hit are over-represented: about 7.9% of the library has one in this group of screens.
FMDV antiviral: High Throughput Screening for Foot and Mouth Disease Virus Antivirals; FMDV antiviral cell-based qHTS; Potency, µM (top dose mostly 57.9 µM), hits mostly inhibitors; AID 1159524, 2015; hit rate 1.2% among 410,000; calls by dose curve; tested in HEK293T cells; note: read-out not given here; nearly all actives have a fitted effect of over 45% in size
LASV entry inh: qHTS for Inhibitors of binding or entry into cells for Lassa Virus. Lassa virus pseudotype entry inhibition, cell reporter. Potency, µM (titrated, usually from 37.9 µM), actives largely listed as inhibitors. hit rate 1.2% among 300,000; calls by dose curve; tested in HEK293 cells; note: nearly all actives have a fitted effect of over 50% in size
HCMV inh: qHTS Assay for inhibitors of the human cytomegalovirus (HCMV) | hit rate 4.5% among 410,000 | AID 1259415, 2018 | activity change, negative = inhibition, % at 57.5 µM | HFF cells, HCMV-luciferase reporter, 72 h; hits give low values; in the data active = activity change below about -60%; inconclusive = no clear call, values can overlap the other calls; inactive = above about -39%
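Inhibition of viral replication was scored as loss of reporter luminescence in HFFs infected with HCMV-luciferase (MOI 1 PFU/cell) for 72 h; compounds tested at 2 doses, normalized to buffer and Salinomycin controls.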
HCV inh: qHTS Assay for Inhibitors of Hepatitis C Virus (HCV). AID 651820, 2012. Huh7.5.1 HCVcc-Cre infection, luciferase reporter, 44 h. hit rate 3.4% among 340,000. Potency, µM (doses to about 41.8 µM), most hits filed as inhibitors; active = well fitted inhibition curve with a large enough effect; inconclusive = small, poorly fitted or top-dose-only effect, or another doubt; inactive = no such curve, though single readings can be large or run the other way
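Antiviral activity was scored by luciferase reporter output from cells infected with HCVcc-Cre (~0.5 moi) in presence of compound, 44 h infection period, cells seeded 1,000/well 4 h prior.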
Marburg entry inh: qHTS for inhibitors of binding or entry into cells for Marburg Virus; Marburg virus pseudotyped entry inhibition, cell reporter; Potency, µM (series often up to 37.8 µM), actives largely listed as inhibitors; hit rate 1.8% among 300,000; calls by dose curve; tested in HEK293 cells
Large screens that a line does not name were inactive; ! = not active in a repeat.

Cc1ccc(-c2c[n+]3c(n2-c2ccccc2)SCC3)cc1	FMDV antiviral inconclusive, HCMV inh -73.3, HCV inh inconclusive (no result: LASV entry inh, Marburg entry inh)
Cc1ccc(C)c(N(CC(=O)Nc2cc(Cl)ccc2Oc2ccccc2)S(C)(=O)=O)c1	LASV entry inh inconclusive, Marburg entry inh 13µM
Cn1c(CN2CCCCC2)nc2cc(NC(=O)c3ccc(Cl)cc3)ccc21	FMDV antiviral 17.8µM!, HCMV inh -67.4, HCV inh 3.98µM, Marburg entry inh 20.6µM
COc1ccc(C(=O)C2CCCN(Cc3cc(Cl)ccc3O)C2)c(OC)c1 (configuration not stated)	FMDV antiviral inconclusive, LASV entry inh inconclusive, HCV inh 11.2µM, Marburg entry inh inconclusive
CCOC(=O)[C@H]1[C@H]2COc3ccc(C)cc3[C@@H]2N2C(=O)c3cc(Br)ccc3NC(=O)[C@@]12C	FMDV antiviral inconclusive, HCV inh inconclusive (no result: LASV entry inh, Marburg entry inh)
Cc1cc(C)nc(SCC(=O)c2ccc(F)cc2F)n1	none (no result: LASV entry inh, Marburg entry inh)
Cc1ccccc1Cc1c(C)nc2c(C(=O)N3CCN(Cc4ccc5c(c4)OCO5)CC3)cnn2c1C	FMDV antiviral inconclusive, HCMV inh inconclusive, HCV inh 14µM
CCC(CO)Nc1ncnc2onc(-c3ccc(F)cc3)c12 (configuration not stated)	LASV entry inh inconclusive
O=C(CSc1nnc(-c2ccccc2)n1Cc1ccccc1)N1CCOCC1	none
NS(=O)(=O)c1ccc(Nc2nc(-c3cccc([N+](=O)[O-])c3)cs2)cc1	FMDV antiviral inconclusive, HCMV inh inconclusive, HCV inh 25µM
O=C(CN1CCN(c2ccccc2)CC1)Nc1ccc(OCc2ccccc2)cc1	LASV entry inh inconclusive, HCV inh 11µM, Marburg entry inh inconclusive (no result: HCMV inh)
O=C(NCc1ccccc1CN1CCCCC1)c1ccccc1N1CCCC1=O	none (no result: LASV entry inh, Marburg entry inh)
O=C(Nc1c2c(nc3ccccc13)CCCC2)c1cccc([N+](=O)[O-])c1	LASV entry inh inconclusive, HCMV inh -64.2, HCV inh inconclusive
CCOC(=O)c1ccc(N=Nc2c(C)[nH]n(-c3ccccc3)c2=O)cc1	none (no result: LASV entry inh, Marburg entry inh)
CC(c1ccco1)N(C(=O)c1cc(Cl)cc(Cl)c1)c1ccccn1 (configuration not stated)	HCMV inh -62, Marburg entry inh inconclusive
COCC(C)n1c(SCC(=O)N2CC(=O)Nc3ccccc32)nc2ccccc2c1=O (configuration not stated)	none (no result: LASV entry inh, Marburg entry inh)
CC(CCc1ccccc1)NCC#N (configuration not stated)	HCMV inh -61 (no result: LASV entry inh, Marburg entry inh)
O=C(CN(c1cccc(C(F)(F)F)c1)S(=O)(=O)c1ccc(Cl)c([N+](=O)[O-])c1)NCc1ccccc1Cl	FMDV antiviral 40µM, LASV entry inh inconclusive, HCV inh inconclusive, Marburg entry inh inconclusive
CCOC(=O)C1(C)CCCN1C(=O)c1ccccc1F (configuration not stated)	none (no result: LASV entry inh, HCV inh, Marburg entry inh)
COc1ccc(CCNCC(=O)Nc2ccc(C)c(S(=O)(=O)N(C)C)c2)cc1	LASV entry inh inconclusive, HCV inh inconclusive
Cc1ccc(C#CC[N+]2(CC#Cc3ccc(C)cc3)CCCCC2)cc1	FMDV antiviral inconclusive, HCMV inh -101, HCV inh inconclusive (no result: LASV entry inh)
CCCCCCNc1c([N+](=O)[O-])cc(C)cc1[N+](=O)[O-]	HCMV inh -68.9
Cc1nnc(SCC(=O)Nc2ccc(S(=O)(=O)N3CCCCC3)cc2)s1	HCMV inh -64.6
COc1ccc(Oc2ncc3nc(C)c(=O)n(Cc4cccc(OC)c4)c3n2)cc1	none (no result: LASV entry inh, HCMV inh, HCV inh, Marburg entry inh)
O=C(Nc1ccc2c(c1)OCO2)c1noc2c1CCCC2	LASV entry inh inconclusive, Marburg entry inh 7.1µM
Cc1ccc(OCCCCNC(C)(C)C)c([N+](=O)[O-])c1	HCV inh inconclusive, Marburg entry inh 16µM
C=CCc1cccc(C=NNC(=O)CN2CCN(Cc3ccccc3)CC2)c1O	LASV entry inh 11.6µM, Marburg entry inh inconclusive (no result: FMDV antiviral, HCMV inh, HCV inh)
CN1CCN(c2ccc([N+](=O)[O-])cc2C(=O)c2ccccc2)CC1	HCV inh inconclusive
COCCn1c(=S)[nH]c2cc(C(=O)N3CCN(Cc4ccc5c(c4)OCO5)CC3)ccc2c1=O	FMDV antiviral 14µM, LASV entry inh inconclusive, HCMV inh -99, HCV inh 14µM, Marburg entry inh 6.5µM
COc1ccc(CNC(=O)CCNC(=O)c2ccco2)cc1OC	LASV entry inh inconclusive
O=C(NCCCn1ccnc1)c1cc(-c2ccc(Cl)cc2)nc2ccccc12	HCV inh 11µM
CCc1nnc(NC(=O)CCC(=O)N2CCN(Cc3ccc(Cl)cc3)CC2)s1	FMDV antiviral inconclusive, HCV inh inconclusive
COc1ccccc1CNC(=O)Cn1cccc1C(=O)c1ccccc1	none (no result: LASV entry inh, Marburg entry inh)
CCOC(=O)c1cc(S(=O)(=O)NCc2ccccc2)[nH]n1	none (no result: HCV inh, Marburg entry inh)
CC1(C)CC(N2CCN(c3ccccc3)CC2)=CC(=[N+]2CCCC2)C1	LASV entry inh inconclusive, HCMV inh -98.3, HCV inh inconclusive, Marburg entry inh inconclusive (no result: FMDV antiviral)
CCN(CC)CCNc1ncnc2c1sc1nc(N3CCCC3)c3c(c12)CC(C)(C)OC3	FMDV antiviral inconclusive, LASV entry inh inconclusive, HCV inh 2µM, Marburg entry inh inconclusive
Cc1nc(C)c(C(=O)NCCC(c2ccccc2)c2ccccc2)o1	FMDV antiviral inconclusive, LASV entry inh inconclusive, HCMV inh inconclusive, HCV inh 10µM
CCn1c(/C=C2\C(=O)Nc3ccccc32)nc2ccccc2c1=O	FMDV antiviral 22µM, LASV entry inh inconclusive, HCV inh inconclusive, Marburg entry inh inconclusive
c1ccc(Sc2cccc3ccccc23)c(CNC2=NCCN2)c1	FMDV antiviral inconclusive, HCMV inh -67, HCV inh inconclusive
CCOC(=O)C1CCN(C(=O)c2ccc3c(c2)sc2nc(-c4ccc(OC)cc4)cn23)CC1	none (no result: HCMV inh, HCV inh, Marburg entry inh)
CNc1ncnc2c1ncn2[C@H]1CN(Cc2ccc(-c3ccccc3)cc2)C[C@@H](CO)O1	FMDV antiviral inconclusive (no result: LASV entry inh, HCV inh, Marburg entry inh)
Cc1ccc(OCCNc2ccc(S(=O)(=O)N3CCCC3)cn2)cc1	LASV entry inh inconclusive
CN1CCN(C2=Cc3ccccc3Sc3cc(F)c(F)cc32)CC1	FMDV antiviral inconclusive, LASV entry inh inconclusive, HCV inh 11µM, Marburg entry inh inconclusive
COc1ccc(C[C@H](N)C(=O)N[C@H]2[C@@H](O)[C@H](n3cnc4c(N(C)C)ncnc43)O[C@@H]2CO)cc1	FMDV antiviral inconclusive, HCMV inh -98, HCV inh 0.32µM (no result: LASV entry inh, Marburg entry inh)
COC(=O)N[C@@H]1C[C@H]2[C@@H]3CC[C@H]4C[C@@H](OC)CC[C@]4(C)[C@H]3CC[C@@]12C	FMDV antiviral inconclusive, HCV inh inconclusive (no result: LASV entry inh, Marburg entry inh)
CC(Oc1ccc(F)cc1)C(=O)Oc1ccc(N(C)S(=O)(=O)c2ccccc2)cc1 (configuration not stated)	none
C=CCN1CC[C@]23CCCCC2[C@H]1Cc1ccc(O)cc13 (some centres not stated)	Marburg entry inh 7.9µM! (no result: FMDV antiviral, HCMV inh, HCV inh)
CC(C)(C)OC(=O)N/N=C/c1c[nH]c2ccccc12	none
